The sample as a whole holds a higher share of hits than the screen did.
KDM5B inhibitor = Primary screen for KDM5B Histone Demethylases FDH-coupled qHTS; Lysine-specific demethylase 5B (Homo sapiens), Q9UGL1; KDM5B demethylase, FDH-coupled NADH fluorescence (FDH is formaldehyde dehydrogenase); Potency, µM (highest dose often 57.7 µM), usual class: inhibitors; 2.6% of 220,000 active; AID 1347165, 2019; active means well fitted inhibition curve with a large enough effect; further: nearly all actives have a fitted effect of over 70% in size
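KDM5BΔAP (200 nM final) in 50 mM HEPES pH 7.5, 0.01% Tween-20 was preincubated 10 min at RT with compound over a concentration range. Substrate mix (H3K4me3 12.5 µM, α-KG 25 µM, Fe²⁺, ascorbate, NAD⁺, FDH) was added, and NADH fluorescence change over 30 min gave dose-response curves.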
A number is an active result; n = inactive; ! = not active in a repeat.

SMILES	KDM5B inhibitor
CC(=O)Nc1cccc(-c2csc(Nc3ccccc3)n2)c1	n
O=C1c2c(-c3nc(-c4ccsc4)no3)nnn2CCN1Cc1cc(F)cc(F)c1	n
Oc1ccccc1CN1CCNc2cc(Nc3ccccc3)ncc2C1	n
CC(=O)N1C[C@@H]2CCCN3CCC[C@@H]([C@H]23)[C@H]1CCCC(=O)Nc1ccccc1	n
COc1ccc(C(=O)NCC2Cn3cccc3C(=O)N2Cc2ccccc2)cc1 (stereo not drawn)	n
COc1ccc(CCNC(=O)c2c(C)noc2-c2ccccc2OC)cc1OC	n
COc1ccc(C(=O)NCCc2noc(-c3ccncc3)n2)cn1	n
COc1cc2cc(CN3CCC[C@@H]3CO)c(-c3cccc(Cl)c3)nc2cc1OC	25µM
CC1(C)CC(=O)C=C(C(=O)N2CCCC(N3CCN(c4ccccc4F)CC3)C2)O1 (stereo not drawn)	n
COC(=O)C1=C(N)OC2=C(C(=O)CC(C)(C)C2)C1c1ccc(Cl)cc1 (stereo not drawn)	n
CNC(=O)c1cc[nH]c1C1CCCN(C(=O)Cc2cccnc2)C1 (stereo not drawn)	n
Cc1cccc(CNC(=O)c2cc(NC(=O)C(C)C)cc3nc(C)ccc23)c1	12.6µM
COc1ccc2[nH]c3c(c2c1)CCNC31CCN(C(=O)c2cccs2)CC1	n
O=C(c1ccccc1)N1CCc2nc(-c3ccccc3)nc(-c3ccc(Cl)cc3)c2C1	n
Cc1csc2nc(-c3ccc(NS(=O)(=O)c4cccs4)cc3)cn12	n
NS(=O)(=O)c1ccc(CNc2nccc(-c3cccnc3)n2)cc1	31.6µM
C#CCNC(=O)c1cc(-c2ccc([S+](C)(=O)[O-])cc2)c2cccn2n1	n
Cc1cc(C(=O)CSc2n[nH]c(C3CC3)n2)c(C)n1C1CC1	n
CCOC(=O)NC1CCCN(CC=C(C)C)C1 (stereo not drawn)	n
Cc1nn(C)cc1CN(C)Cc1cn(C)nc1-c1ccc(C2CCCCC2)cc1	n
Cc1nc2ccc(C(=O)OC(C)C(=O)NC(=O)NC3CCCC3)cc2nc1C (stereo not drawn)	n
CC(C)CCN1CCc2c(n(Cc3cccnc3)n(CCc3ccccc3)c2=O)C1	32µM
Cc1nnc(-c2cc(-c3ccncc3)ccn2)n1CCN1CCOCC1	n
O=C(NC1CCCC1)N1CCC2(CC1)CC(N(Cc1ccc(F)cc1)C1CC1)CCO2 (stereo not drawn)	n
Cc1ccc(C(=O)OC(C)C(=O)NC(=O)NC2CCCCC2)c(O)c1 (stereo not drawn)	n
SMILES	KDM5B inhibitor
Cc1ccc(Cn2c(Sc3ccccc3)nc3c2c(=O)[nH]c(=O)n3C)cc1	n
COc1ccc(C=O)cc1C(C)(C)C	n
CCc1noc(-c2ccn3c(CNC(=O)C(CC)c4ccccc4)nnc3c2)n1 (stereo not drawn)	n
COc1ccc(CCN2C(=O)O[C@@H]3CN(c4nc(OC)cc(OC)n4)C[C@@H]32)cc1	n
COc1ccccc1-n1nc(-c2c(C)nc3scc(CC(=O)NCCC(C)C)n3c2=O)cc1C	28µM
CC1=C[C@@H](CN2CCOCC2)[C@H](C(C)C)C[C@H]1Cc1nnc(-c2ccccc2)o1	n
CN1C[C@@H](NC(=O)Nc2ccc(F)cc2F)C[C@H]1c1nc(-c2ccc(Cl)cc2)no1	n
COc1cccc(NC(=O)CN(C)C(=O)c2cccc(S(=O)(=O)N3CCc4ccccc43)c2)c1	n
O=C1NC[C@H]2CN(Cc3cccc(OC(F)(F)F)c3)CCN12	n
COc1cccc(-c2cccc(-c3nc(C4CCOCC4)nn3CCO)c2)c1	n
O=C1NC2(CCCN(C(=O)c3ccccc3)C2)COc2ccccc21 (stereo not drawn)	n
CN(C)c1ccc(C(=O)N2CCC[C@H]2c2nc(-c3ccccc3)no2)cc1	n
CC(C)c1noc(-c2ccn3c(CNC(=O)c4ccoc4)nnc3c2)n1	28.2µM
COc1cccc(-c2cc(C(=O)NCCc3cnc[nH]3)c3c(c2)N(C)CCO3)c1OC	28.2µM
COc1ccc(N2CC(c3noc(-c4ccc(Cl)cc4)n3)CC2=O)cc1 (stereo not drawn)	n
CC(=O)N1CCC(Nc2cc(-c3ccc(Cl)cc3)nc3c(C)noc23)CC1	n
Cc1ccc2nc(C)cc(C(=O)N3CCC(c4cc(CC(=O)O)[nH]n4)CC3)c2c1	n
Cn1c2c(c3cc(F)ccc31)CN(C(=O)Nc1cccc(Cl)c1)CC2	32µM
O=C(CC1CCCCC1)N1CCn2c(nnc2[C@@H]2C[C@@H](O)CN2Cc2ccccc2)C1	n
CCNC(=O)O[C@@H]1CO[C@H]2[C@@H]1OC[C@@H]2NC(=S)Nc1ccc(N(C)C)cc1	n
COc1ccc(Cl)cc1C(=O)NCCc1noc(C)n1	n
C=CCn1cc2c3c(cccc31)[C@H](CC(C)C)N[C@H](C(=O)N1CCOCC1)C2	31.6µM
CCOc1ccc(NC(=O)c2sc(-c3ccco3)nc2-c2ccccc2)cc1OC	n
CCC(C)c1ccc(NC(=O)CC(C)C)cc1 (stereo not drawn)	n
O=C(NCc1ccccc1F)c1cc(Br)cn2ccnc12	22.4µM
SMILES	KDM5B inhibitor
Cc1noc2c(N(C)C)cc(-c3cccnc3)nc12	n
O=C(NCc1cccc(Br)c1)c1noc(-c2ccc(F)cc2)n1	n
O=S(=O)(c1ccc(Cl)s1)N1CCOc2ccc(COCc3ccccc3)cc2C1	n
O=C(C1CCCC1)N1CCC2(CC1)N(Cc1cccc(F)c1)C(=O)CS2=O (stereo not drawn)	n
CN(Cc1ccccc1OC(F)(F)F)Cc1cccn1C	n
COc1ccc(NC(C)=O)cc1NC(=O)Cn1ccc2c(Cl)cccc21	n
CN(Cc1cccc2[nH]ccc12)C1CCc2nn(CC3CC3)c(=O)n2CC1 (stereo not drawn)	25.1µM
COCCCNC(=O)c1cc(-c2ccncc2)nc2ccccc12	n
Fc1ccc(-c2nnc3ccc(N4CCN(Cc5ccccc5)CC4)nn23)nc1	n
CC1(C)CN(C(=O)c2csc(Cc3ccccc3)n2)CC1(C)O (stereo not drawn)	n
O=C(NCCc1cccnc1)c1ccc(F)cc1F	n
Cc1oc(-c2ccccc2)nc1CSc1nc2ncccc2[nH]1	n
COc1ccc([C@H]2C[C@@H](O)[C@@H](O)[C@@H]2NCc2ccc(Cl)cc2)cc1	n
COc1ccccc1CNC(=O)COC(=O)c1cccnc1Nc1cccc(C(F)(F)F)c1	n
Cc1ccncc1-c1c(C)nn2c1N(Cc1cccc(OC(F)(F)F)c1)CCC2	35µM
CCOc1ccc2c(n1)CCN(C(=O)Cc1ccc(OC)cc1)C2	n
Cc1cc2oc(C(=O)O)c(C)c2cc1C	n
CC1CC(C)CN(C(=O)c2ccc(Oc3ccccc3)cc2)C1 (stereo not drawn)	n
Cc1ccc(-c2cc3c(=O)n(CCNC(=O)c4ccc(N(C)C)cc4)ccn3n2)c(C)c1	28.2µM
Clc1ccc(Cl)c(-c2nn3c(CN4CCOCC4)nnc3s2)c1	n
c1coc(-c2nc3ncccc3[nH]2)c1	32µM!
CCOc1ccc(NC(=O)/C(C#N)=C/c2c[nH]c3ccccc23)cc1	n
COc1ccccc1C(=O)Nc1c(-c2ccccc2)nc2ccccn12	n
O=c1c2nc(-c3cccnc3)ccc2ncn1Cc1ccccc1	n
O=C(Nc1cc(I)ccc1C(F)(F)F)c1cc(Cl)ccc1Cl	n
Cc1ccc(Cn2c(C3CCN(C(=O)Cc4ccccc4)CC3)n[nH]c2=O)cc1	n
COc1ccc(Cc2nnc(Nc3ccccc3)[nH]c2=O)cc1OC	n
CN1CCN(c2cc(=O)c3ccnc(-c4ccc(CO)cc4)c3o2)CC1	35µM
CCn1cc(C(=O)N2CCC3(CC2)CN(C2CCC2)CC3CO)cn1 (stereo not drawn)	10µM

Screens from PubChem.
